Assay outcomes as filed in PubChem.
Only some compounds are listed: those with a hit (about 2.2% of all), similar ones and a draw of the others.
Mito fusion act – blocks mitochondrial division or promotes mitochondrial fusion. 320,000 compounds, 0.23% hits. Potency, µM (highest dose often 46.1 µM), usual class: activators. AID 485298. S. cerevisiae fusion-defective mutant growth rescue, CellTiterGlo 48 h; also: nearly all actives have a fitted effect of over 45% in size
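Growth-rescue viability read-out: after 48 h at the non-permissive 37C in glycerol/ethanol YPEG, yeast mitochondrial fusion mutants are measured by CellTiterGlo luminescence; compounds (23 nl pinned per well) restoring growth score as division inhibitors or fusion activators.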
TDP-43 yeast inh – inhibitors of TDP-43 toxicity in yeast | TDP-43 expressing yeast growth rescue, BacTiter-Glo, 24 h | Potency, µM (series often up to 46.1 µM), most hits filed as activators | 410,000 compounds, 1.8% hits; also: nearly all actives have a fitted effect of over 50% in size
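Readout is BacTiter-Glo luminescence of cell growth, so inhibitors register as activators. TDP-43-expressing yeast at OD600=0.02 in galactose medium, after raffinose pregrowth to mid-log, were incubated with compound for 24 hr at 30 deg C.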
Abeta yeast res – restores growth of yeast expressing A-beta42 peptide. Potency, µM (series often up to 46.1 µM), hits mostly activators. yeast expressing A-beta42, growth rescue, OD600, 48 h; response scale: 0% DMSO, 100% iron-clioquinol control. 410,000 compounds, 0.063% hits; also: nearly all actives have a fitted effect of over 55% in size
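Yeast growth medium received pinned compounds, then yeast cells expressing toxic A-beta were added; plates incubated at 30 C for 48 hr. Growth read as absorbance at 600 nm, normalized to DMSO and equimolar FeCl3 plus clioquinol controls.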
aSyn rescue – alpha-synuclein toxicity inhibition in yeast | Yeast expressing alpha-synuclein, growth rescue, BacTiter-Glo, 24 h | Potency, µM (top dose mostly 46.1 µM), actives largely listed as activators | 370,000 compounds, 0.14% hits | AID 652106; also: nearly all actives have a fitted effect of over 65% in size
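Galactose-induced alpha-syn yeast (OD600=0.02, raffinose-pregrown) + pinned cpd, 24 hr, 30 deg C; growth by BacTiter-Glo luminescence. Growth restoration scores as activation.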
FUS suppressor – rescues growth of FUS-expressing yeast; 390,000 compounds, 0.24% hits; Potency, µM (titrated, usually from 76.6 µM), actives largely listed as activators; AID 1347120; S. cerevisiae FUS-expressing, growth rescue, OD600, 24 h; also: nearly all actives have a fitted effect of over 55% in size
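Steps: raffinose overnight preculture; dilution to OD 0.005 in 2% galactose minimal medium; compound addition (concentration series); 24hr at 30C, 99% humidity; absorbance read at 600 nm.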
Large screens that a line does not name were inactive. Calls follow the shape of the dose curve; as a rule, active = well fitted curve in the direction sought with a large enough effect; inconclusive = small, poorly fitted or top-dose-only effect, or another doubt; inactive = no such curve, though single readings can be large; an effect the other way counts as inactive or inconclusive.

Cc1cccc(N2CCN(C(=O)c3ccccn3)CC2C)c1 (configuration not stated)	none (no result: TDP-43 yeast inh)
Fc1ccc(COc2ccc(C(=S)N3CCCC3)cc2)cc1	TDP-43 yeast inh 13µM, Abeta yeast res inconclusive
CCCC(=O)OC1=C(C(C)=O)N(Cc2ccccc2)S(=O)(=O)c2ccccc21	TDP-43 yeast inh 11µM (no result: Mito fusion act, aSyn rescue)
c1cc2cc(-c3c(-c4ccc5c(c4)OCO5)noc3-c3ccsc3)ccc2[nH]1	none
COc1cccc(-c2nn(C)c3sc(C(=O)Nc4ccc5c(c4)OCCO5)cc23)c1	none
C#CCNC(=O)C1=C[C@@H](c2csc3ccccc23)C[C@@H](OCc2ccc(CO)cc2)O1	TDP-43 yeast inh 25µM
Cc1ccccc1Cn1nnc(-c2ccc3c(c2)OCO3)n1	none
Cn1nccc1C(=O)N1CCN(c2cccc(Cl)c2)CC1	none
Cc1ccc2c(=O)cc(C(=O)NC3CCS(=O)(=O)C3)oc2c1C (configuration not stated)	none
CCCCn1c(=O)c(-c2ccccc2)c(O)c2ccccc21	TDP-43 yeast inh 18µM
CCn1c(=O)c(-c2cc(=O)[nH][nH]2)c(O)c2ccccc21	FUS suppressor 32µM
NS(=O)(=O)c1ccc(CCNC(=O)c2cc([N+](=O)[O-])ccc2N2CCOCC2)cc1	none
COCCn1nnnc1CN1CCN(C(=O)c2ccco2)CC1	none
Cc1cccc(NC(=S)/N=C(\N)Nc2nc(C)c3ccc(C)cc3n2)c1	TDP-43 yeast inh inconclusive
CCCCCc1cc(O)c2c(C)cc(=O)oc2c1	TDP-43 yeast inh 3.2µM
CCOc1ccc(C2=CC(c3cc(Br)ccc3F)n3ncnc3N2)cc1Cl (configuration not stated)	TDP-43 yeast inh 35µM (no result: Mito fusion act, aSyn rescue)
COc1ccc(N=C2SCC(=O)N2Cc2ccccc2)cc1	TDP-43 yeast inh 13µM
CC1CCCC(C)N1C(=O)CSc1nnc(C2CCCCC2)o1 (configuration not stated)	Mito fusion act 6.3µM
Cc1nc2c(C(=O)NCc3ccco3)cnn2c(C)c1Cc1ccc(F)cc1Cl	none
CC(C)N1CCN(Cc2ccc(C#CCCO)cc2)CC1CCO (configuration not stated)	none
COc1ccc(NC(=O)c2cnc(Nc3ccc(C)c(Cl)c3)c3ccccc23)c(OC)c1	none (no result: Mito fusion act, aSyn rescue)
O=[N+]([O-])c1ccc(CSc2nnc(-c3cccnc3)o2)cc1	TDP-43 yeast inh 11µM
Cc1ccc(C2CC(c3cccs3)=NN2C(=O)c2ccc(Br)o2)cc1 (configuration not stated)	Mito fusion act 2.8µM
O=C(NCCC1=CCCCC1)c1ccc2c(c1)ncn2-c1ccc(F)c(F)c1	none (no result: Mito fusion act, aSyn rescue)
Cc1cccc(Cc2c(C)nc3c(C(=O)NCc4ccco4)cnn3c2C)c1	FUS suppressor 13µM
COc1ccc(N2CCN(C(=O)c3cc4ccc5cccnc5c4[nH]3)CC2)cc1	TDP-43 yeast inh inconclusive (no result: Mito fusion act, aSyn rescue)
O=Cc1c(NC2CCCCC2)c2ccccc2[nH]c1=O	none
O=C1NC2(CCCCCC2)N=C1c1ccc(F)cc1	TDP-43 yeast inh 16µM
C#CCOCCOCCOCCNc1nc(N2CCN(C(=O)CCCCCCCCCCNC(=O)[C@@H](CCSC)n3cc(CCO)nn3)CC2)nc(N2CCN(C(=O)CCCCCCCCCCNC(=O)[C@H](CCCN=C(N)N)n3cc(C[C@@H](C)CC)nn3)CC2)n1	FUS suppressor 10µM
COc1cccc(-c2cc(C(C)=O)c3n(c2=O)CCC3)c1OC	none (no result: Mito fusion act, TDP-43 yeast inh, Abeta yeast res, aSyn rescue)
CCN(CC)S(=O)(=O)c1ccc(NC(=O)CCNC(=O)c2ccccc2)cc1	none
CCCS(=O)(=O)NC(=O)C1(C)CCN(C(=O)c2ccc(F)c(C)c2)C1 (configuration not stated)	none (no result: Mito fusion act)
COc1ccc(-c2csc(N3CCN(C(=O)c4ccco4)CC3)n2)cc1	TDP-43 yeast inh 20µM
COc1ccc(CCNC(=O)c2ccc3c(Cl)c4c(nc3c2)CCCC4)cc1OC	none (no result: Mito fusion act, aSyn rescue)
COc1ccc(Nc2nc3cc(-c4ccsc4)sc3c(=O)n2C)cc1OC	TDP-43 yeast inh inconclusive, FUS suppressor 28µM (no result: Mito fusion act)
COc1ccccc1N1CCN(C(=O)CCNS(=O)(=O)c2ccc(Br)s2)CC1	TDP-43 yeast inh 22µM, aSyn rescue inconclusive
CC12CCC(=O)C=C1C(F)CC1C2C(O)CC2(C)C1CCC2(O)C(=O)CO (configuration not stated)	none (no result: Mito fusion act)
CCc1ccccc1Nc1nc2ccccc2n2cnnc12	TDP-43 yeast inh 13µM (no result: Mito fusion act, aSyn rescue)
COC(=O)c1ccc(/C=C(\C#N)c2nc3ccccc3s2)cc1	none
O=C1c2ccccc2-c2onc3ccc(N4CCCC4)c1c23	FUS suppressor inconclusive
Clc1ccc(CSc2nnc(-c3cccnc3)o2)cc1	TDP-43 yeast inh 11µM
CCCC(=O)C1=C(c2cccc(OC)c2)N(C(=O)CCC)n2c(C)nnc2S1	FUS suppressor inconclusive (no result: Mito fusion act, aSyn rescue)
N/C(=N\OC(=O)c1ccc(Cl)cc1)c1ccccn1	TDP-43 yeast inh 10µM
CCc1sc(C(=O)Nc2nc(C)cs2)cc1C	TDP-43 yeast inh 20µM
COc1ccc(NC(=O)c2ccc(OC)c(S(=O)(=O)N3CCCCC3C)c2)cn1 (configuration not stated)	none
Cc1c(C(=O)NCc2cccc([N+](=O)[O-])c2)sc(=O)n1Cc1cccc(F)c1	TDP-43 yeast inh 18µM (no result: Mito fusion act)
CC(=C/c1ccccc1)/C=N/n1c(-c2ccco2)n[nH]c1=S	TDP-43 yeast inh 11µM (no result: aSyn rescue)
CCOc1ccc(C2C=C(c3ccc(F)cc3)Nc3ncnn32)cc1 (configuration not stated)	none
NS(=O)(=O)c1ccc(Sc2ccc3c(c2)CCC3)nc1	TDP-43 yeast inh 16µM
O=C(/C=C/c1ccc(F)cc1)NC(=S)NNC(=O)[C@H]1C[C@@H]1c1ccccc1	TDP-43 yeast inh 6.3µM, Abeta yeast res inconclusive, aSyn rescue 10µM
Cc1ccc[n+](CC(=O)Nc2ccc([N+](=O)[O-])cc2)c1	TDP-43 yeast inh 8.9µM
CC[C@@H](CO)Nc1nc(NCc2ccccc2)c2ncn(C(C)C)c2n1	none (no result: TDP-43 yeast inh, Abeta yeast res, aSyn rescue, FUS suppressor)
O=C(CSc1nnc(COc2ccc(Cl)cc2Cl)o1)Nc1ccccn1	none
CC(=O)N1N=C(c2cccs2)CC1c1ccc(C)o1 (configuration not stated)	none
CCCCc1cc(=O)oc2cc(C)c(CN3CCCC3)c(O)c12	FUS suppressor inconclusive
Cc1ccccc1Cn1c(C)c(CNCc2ccccc2)c(C(=O)O)c1C	none (no result: Mito fusion act, aSyn rescue)
COc1ccc(NC(=O)C2=C(C)Nc3nc(CCCO)nn3C2c2ccc(O)cc2)cc1 (configuration not stated)	none (no result: Mito fusion act, aSyn rescue)
CCN(CC)C(=O)CSCc1cnn(-c2ccccc2)c1-n1cccc1	TDP-43 yeast inh 18µM
